Laboratory results published in PubChem BioAssay (Tox21).
Inconclusive results are not listed. The source made the active and inactive calls. Unless noted, calls follow the shape of the full dose curve.

Experiments:
[1] = Nuclear factor erythroid 2-related factor 2/antioxidant responsive element (Nrf2/ARE) small molecule agonists: qHTS cell viability counter screen in human keratinocytes (AID 1919968; active = well fitted curve in the direction sought with a large enough effect in the repeat runs; an effect the other way counts as inactive or inconclusive; also: nearly all actives have a fitted effect of over 55% in size)
Procedure, shortened: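 In human HaCaT keratinocytes stably expressing an ARE-driven luciferase, compound exposure lasted 23 h at 37 C under 5% CO2. Viable cells are quantified with a protease-based fluorogenic reagent (CellTiter-Fluor) read 1 h after addition.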

[2] = Nuclear factor erythroid 2-related factor 2/antioxidant responsive element (Nrf2/ARE) small molecule agonists: luciferase reporter gene qHTS assay in human keratinocytes (AID 1919969); also: nearly all actives have a fitted effect of over 35% in size; also: potency is read from the fitted curve at half-maximal effect
[3] = target: Gonadotropin-releasing hormone receptor (Homo sapiens) (UniProt P30968); test: Human gonadotropin-releasing hormone receptor (GnRHR) small molecule agonists, calcium flux assay in GnRHR-HEK293 cells (AID 1920063); also: nearly all actives have a fitted effect of over 35% in size
Chain of Gonadotropin-releasing hormone receptor (Homo sapiens) (P30968 whole entry, looked up): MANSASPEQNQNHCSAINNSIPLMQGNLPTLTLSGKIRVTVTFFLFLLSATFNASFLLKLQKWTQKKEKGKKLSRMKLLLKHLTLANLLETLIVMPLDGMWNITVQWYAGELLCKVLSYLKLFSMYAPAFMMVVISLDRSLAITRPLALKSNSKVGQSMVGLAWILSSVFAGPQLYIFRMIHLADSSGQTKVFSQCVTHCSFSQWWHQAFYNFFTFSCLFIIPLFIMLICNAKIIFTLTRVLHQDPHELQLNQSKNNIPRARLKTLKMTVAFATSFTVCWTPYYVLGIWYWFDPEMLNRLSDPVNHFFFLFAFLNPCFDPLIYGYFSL
Procedure, shortened: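 Intracellular calcium rise is the read-out: engineered human GnRHR HEK293 cells, dye-loaded, are exposed to DMSO-dissolved compounds and fluorescence at Ex/Em 480/540 is tracked for 3 min.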

[4] = target: KiSS-1 receptor (Homo sapiens) (UniProt Q969F8); test: Human kisspeptin (KISS1R) small molecule agonists, calcium flux assay in KISS1R-HEK293 cells (AID 1920064; active = well fitted curve in the direction sought with a large enough effect in the repeat runs; an effect the other way counts as inactive or inconclusive)
Chain of KiSS-1 receptor (Homo sapiens) (Q969F8 whole entry, looked up): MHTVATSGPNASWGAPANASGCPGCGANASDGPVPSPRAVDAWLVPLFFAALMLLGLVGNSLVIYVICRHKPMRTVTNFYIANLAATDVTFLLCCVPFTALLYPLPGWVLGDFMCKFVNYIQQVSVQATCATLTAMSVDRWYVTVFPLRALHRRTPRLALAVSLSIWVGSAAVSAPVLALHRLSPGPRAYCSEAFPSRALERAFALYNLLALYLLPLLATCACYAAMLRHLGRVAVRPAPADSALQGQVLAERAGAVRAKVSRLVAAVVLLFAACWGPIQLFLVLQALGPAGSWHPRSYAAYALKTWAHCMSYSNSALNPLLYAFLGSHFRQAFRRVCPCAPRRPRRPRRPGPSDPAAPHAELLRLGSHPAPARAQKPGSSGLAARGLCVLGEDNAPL
Procedure, shortened: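 Concentration-response testing used 15 concentrations in triplicate on human KISS1R-expressing HEK293 cells. Calcium-dependent fluorescence (Ex/Em 480/540) was followed kinetically for 3 min after compound transfer.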

[5] = G protein-coupled receptor (GPCR) small molecule agonists, calcium flux assay: HEK293 wild type cell line counter screen (AID 1920065)
Procedure, shortened: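 Fluorescence intensity signals activation. After overnight (18 h) culture and a 1 h calcium dye load at 37 C, compounds are added by pin tool and the plate read at 480/540 nm for 3 min in 1 s steps.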

[6] = p53 small molecule agonists, cell-based qHTS assay with human liver microsomes: qHTS cell viability counter screen (AID 1963579); also: nearly all actives have a fitted effect of over 45% in size
Procedure, shortened: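 Luminescent CellTiter-Glo read-out, 30 min at room temperature, gauged cytotoxicity in p53RE-bla cells exposed 16 h at 37 C to DMSO-dissolved compounds with metabolic activation by human liver microsomes and NADPH, each 0.5 mg/mL final.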

[7] = p53 small molecule agonists, cell-based qHTS assay with rat liver microsomes: qHTS cell viability counter screen (AID 1963580); also: nearly all actives have a fitted effect of over 45% in size
Procedure, shortened: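 Counter screen for cytotoxicity under metabolic activation: rat liver microsomes and NADPH, 0.5 mg/mL final each, added with compounds to p53RE-bla HCT-116 cells; 16 h at 37 C, then ATP luminescence read.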

[8] = p53 small molecule agonists, cell-based qHTS assay: qHTS cell viability counter screen (AID 1963581); also: nearly all actives have a fitted effect of over 45% in size
Procedure, shortened: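 Luminescence from CellTiter-Glo, reflecting ATP content, serves as the cytotoxicity measure; it is taken after the 2 h reporter substrate step in HCT-116 p53RE-bla cells dosed for 16 h at 37 C.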

[9] = target: 5-hydroxytryptamine receptor 2A (Homo sapiens) (UniProt P28223); test: 5-hydroxytryptamine receptor 2A (HTR2A) small molecule antagonists, cell-based qHTS assay (AID 1963586); also: nearly all actives have a fitted effect of over 45% in size; also: potency is read from the fitted curve at half-maximal effect
Chain of 5-hydroxytryptamine receptor 2A (Homo sapiens) (P28223 whole entry, looked up): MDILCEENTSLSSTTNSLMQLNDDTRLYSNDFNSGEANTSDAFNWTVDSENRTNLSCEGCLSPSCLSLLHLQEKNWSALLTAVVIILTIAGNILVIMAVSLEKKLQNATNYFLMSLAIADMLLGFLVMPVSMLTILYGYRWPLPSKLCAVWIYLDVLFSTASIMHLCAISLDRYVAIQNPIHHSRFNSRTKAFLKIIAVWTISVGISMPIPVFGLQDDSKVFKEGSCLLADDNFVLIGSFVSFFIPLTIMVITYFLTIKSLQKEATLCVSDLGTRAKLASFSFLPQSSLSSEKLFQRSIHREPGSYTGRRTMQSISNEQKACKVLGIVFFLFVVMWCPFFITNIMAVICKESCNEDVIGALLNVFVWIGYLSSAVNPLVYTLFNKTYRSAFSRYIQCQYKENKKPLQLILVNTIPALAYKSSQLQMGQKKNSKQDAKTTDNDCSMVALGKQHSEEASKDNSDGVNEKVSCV
Procedure, shortened: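 CHO cells stably expressing human HTR2A were plated for 18 h at 37 C, then loaded with calcium dye for 1 h. Compounds were preincubated 5 min at room temperature before DOI (4 nM solution) was added. Kinetic fluorescence was read for 3 min.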

[10] = target: 5-hydroxytryptamine receptor 2A (Homo sapiens) (UniProt P28223); test: 5-hydroxytryptamine receptor 2A (HTR2A) small molecule agonists, cell-based qHTS assay (AID 1963587); also: nearly all actives have a fitted effect of over 30% in size; also: potency is read from the fitted curve at half-maximal effect
Procedure, shortened: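 HTR2A-CHO cells, plated 18 h at 37 C/5% CO2, dye-loaded 1 h at 37 C; compounds in DMSO added by pin tool (agonist mode). Intracellular calcium flux read as kinetic fluorescence on FDSS over 2 min at 1 s intervals.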

[11] = target: Muscarinic acetylcholine receptor M1 (Homo sapiens) (UniProt P11229); test: Cholinergic receptor muscarinic 1 (CHRM1) small molecule antagonists, cell-based qHTS assay (AID 1963588); also: nearly all actives have a fitted effect of over 40% in size
Chain of Muscarinic acetylcholine receptor M1 (Homo sapiens) (P11229 whole entry, looked up): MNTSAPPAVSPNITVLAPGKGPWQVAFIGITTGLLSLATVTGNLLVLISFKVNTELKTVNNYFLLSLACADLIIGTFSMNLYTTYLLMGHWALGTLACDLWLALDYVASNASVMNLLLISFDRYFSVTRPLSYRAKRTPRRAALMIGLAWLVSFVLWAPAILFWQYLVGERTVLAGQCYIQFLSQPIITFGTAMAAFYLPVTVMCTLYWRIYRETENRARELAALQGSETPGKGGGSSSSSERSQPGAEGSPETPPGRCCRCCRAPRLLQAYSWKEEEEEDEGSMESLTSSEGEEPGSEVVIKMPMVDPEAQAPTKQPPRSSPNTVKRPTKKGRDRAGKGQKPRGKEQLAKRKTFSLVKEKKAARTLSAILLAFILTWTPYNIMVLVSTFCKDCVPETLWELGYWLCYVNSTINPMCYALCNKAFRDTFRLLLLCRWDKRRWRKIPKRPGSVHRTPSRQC
Procedure, shortened: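 Compounds were tested at 15 concentrations in three independent runs. Dye-loaded CHRM1-CHO cells were exposed 5 min at room temperature before stimulation by acetylcholine added at 50nM. Intracellular calcium was read kinetically on FDSS for 3 min.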

[12] = target: Muscarinic acetylcholine receptor M1 (Homo sapiens) (UniProt P11229); test: Cholinergic receptor muscarinic 1 (CHRM1) small molecule agonists, cell-based qHTS assay (AID 1963589); also: nearly all actives have a fitted effect of over 35% in size
Procedure, shortened: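 Fluorescent calcium dye reports M1 activation in stably transfected CHO cells. Compounds, 15 concentrations, added after 1 h dye loading at 37 C; kinetic reading at 1 sec intervals.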

[13] = cAMP Responsive Elements (CRE) small molecule agonists, cell-based qHTS assay (AID 1963590)
Procedure, shortened: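 Compound exposure lasted 3 h at 37 C/5% CO2 in CRE-bla HEK 293T cells grown in assay medium with 10% dialyzed FBS and 25 mM HEPES. Reporter signal came from LiveBLAzer B/G FRET substrate, 2 h, room temperature.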

[14] = cAMP Responsive Elements (CRE) small molecule antagonists, cell-based qHTS assay (AID 1963591; active = well fitted inhibition curve with a large enough effect in the signal ratio in the repeat runs, not every such curve was filed as active; the % refers to the signal ratio)
Procedure, shortened: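 Stimulation used NKH477 at a final 0.25 uM for 3 h in compound-treated CRE-bla HEK293T cells, seeded 18 h beforehand. Reporter activity was measured with LiveBLAzer B/G FRET substrate after 2 h at room temperature.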

[15] = target: Beta-2 adrenergic receptor (Homo sapiens) (UniProt P07550); test: Adrenergic beta2 receptor (ADRB2) small molecule antagonists, cell-based qHTS assay (AID 1963592); also: series mostly up to about 92 µM; nearly all actives have a fitted effect of over 50% in size
Chain of Beta-2 adrenergic receptor (Homo sapiens) (P07550 whole entry, looked up): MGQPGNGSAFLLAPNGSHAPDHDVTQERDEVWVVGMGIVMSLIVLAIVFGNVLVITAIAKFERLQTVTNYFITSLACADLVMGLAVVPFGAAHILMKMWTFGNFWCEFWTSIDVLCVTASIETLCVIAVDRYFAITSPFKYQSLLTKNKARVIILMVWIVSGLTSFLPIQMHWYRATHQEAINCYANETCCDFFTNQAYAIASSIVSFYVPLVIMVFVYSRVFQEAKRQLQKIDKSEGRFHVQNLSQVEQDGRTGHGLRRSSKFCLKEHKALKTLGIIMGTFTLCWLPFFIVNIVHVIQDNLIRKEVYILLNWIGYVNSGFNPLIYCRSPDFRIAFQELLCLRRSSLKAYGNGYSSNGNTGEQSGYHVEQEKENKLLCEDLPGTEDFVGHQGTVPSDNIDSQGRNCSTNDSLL
Procedure, shortened: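 Assay format: CHO-ADRB2 cells, 18-20hr seeding at 37C/5% CO2, then compound plus 1nM isoproterenol agonist mix for 0.5hr RT. Homogeneous time-resolved fluorescence cAMP detection after 1hr, expressed as 665/615 nm ratio.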

[16] = target: Beta-2 adrenergic receptor (Homo sapiens) (UniProt P07550); test: Adrenergic beta2 receptor (ADRB2) small molecule agonists, cell-based qHTS assay (AID 1963593);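 also: CHO cells stably overexpressing human ADRB2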
Procedure, shortened: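 CHO cells stably over-expressing ADRB2 were plated overnight at 37C, then dosed with compounds plus a stimulation mix containing 100uM IBMX and 25uM Ro-20-1724 for 0.5hr at room temperature. cAMP was measured by HTRF competition, 1hr.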

[17] = target: D(2) dopamine receptor (Homo sapiens) (UniProt P14416); test: Dopamine D2 receptor (DRD2) small molecule antagonists, cell-based qHTS assay (AID 1963595; active = well fitted inhibition curve with a large enough effect in the signal ratio in the repeat runs, with a control signal flat; the % refers to the signal ratio)
Chain of D(2) dopamine receptor (Homo sapiens) (P14416 whole entry, looked up): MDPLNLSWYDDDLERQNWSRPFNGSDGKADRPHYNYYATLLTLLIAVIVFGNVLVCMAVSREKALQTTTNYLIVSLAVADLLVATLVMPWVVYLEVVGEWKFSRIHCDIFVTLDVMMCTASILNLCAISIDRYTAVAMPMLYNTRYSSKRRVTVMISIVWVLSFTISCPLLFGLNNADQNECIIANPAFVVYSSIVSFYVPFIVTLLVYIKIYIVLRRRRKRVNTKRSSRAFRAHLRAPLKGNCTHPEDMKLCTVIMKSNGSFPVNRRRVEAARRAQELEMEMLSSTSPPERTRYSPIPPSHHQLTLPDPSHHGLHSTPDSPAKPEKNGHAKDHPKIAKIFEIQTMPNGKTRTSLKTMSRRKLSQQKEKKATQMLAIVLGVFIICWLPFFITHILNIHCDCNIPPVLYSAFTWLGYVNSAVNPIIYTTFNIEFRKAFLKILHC
Procedure, shortened: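 HEK293 cells stably expressing DRD2, preincubated with 0.1 mM Ro20-1724 and compounds 10 min, were stimulated with 200 nM NKH477 plus 12 nM quinpirole for 30 min at room temperature; cAMP measured by HTRF (665/620 nm).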

[18] = p53 small molecule agonists, cell-based qHTS assay (AID 1963582; active = well fitted activation curve with a large enough effect in the signal ratio in the repeat runs, not every such curve was filed as active; the % refers to the signal ratio)
Procedure, shortened: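 After plating, p53RE-bla cells sat 5 h in the incubator; compounds or DMSO vehicle were pinned in; a 16 h incubation at 37 C followed; FRET substrate was added and, 2 h later at RT, fluorescence was measured.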

[19] = target: D(2) dopamine receptor (Homo sapiens) (UniProt P14416); test: Dopamine D2 receptor (DRD2) small molecule agonists, cell-based qHTS assay (AID 1963594); also: nearly all actives have a fitted effect of over 35% in size
Procedure, shortened: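 HEK293 cells stably expressing DRD2 were cultured 24 h at 37 C, then given Ro20-1724 (0.1 mM final) and compounds for 10 min at room temperature. NKH477 (200nM) was then added for 30 min. cAMP was read by HTRF.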

Measured: Potency

C[C@@H](N)[C@@H](O)c1ccccc1
inactive: [1] | [2] | [3] | [4] | [5] | [6] | [7] | [8] | [9] | [10] | [11] | [12] | [13] | [14] | [15] | [16] | [17]

CCOP(=S)(OCC)Oc1cc(C)nc(N(CC)CC)n1
inactive: [1] | [2] | [3] | [4] | [5] | [6] | [7] | [8] | [18] | [10] | [11] | [12] | [15] | [16] | [19] | [17]

CCOP(=S)(OCC)SCSc1ccc(Cl)cc1
inactive: [1] | [2] | [3] | [4] | [5] | [6] | [7] | [8] | [9] | [10] | [11] | [12] | [13] | [15] | [16] | [19] | [17]

COc1cc(C[C@@H](C)N)c(OC)cc1C
inactive: [1] | [2] | [3] | [4] | [5] | [6] | [7] | [8] | [11] | [12] | [13] | [14] | [17]
active: [9] 0.0013 µM | [10] 0.0105 µM

CCOP(=S)(OCC)SCSCC
inactive: [1] | [2] | [3] | [4] | [5] | [6] | [7] | [8] | [9] | [10] | [11] | [12] | [13] | [14] | [15] | [16] | [19] | [17]

CCOP(=O)(Sc1ccccc1)Sc1ccccc1
active: [2] 61.1 µM
inactive: [1] | [3] | [4] | [5] | [6] | [7] | [8] | [9] | [10] | [11] | [12] | [13] | [14] | [15] | [16] | [19] | [17]

CCCCOP(=O)(O)OCCCC
inactive: [1] | [2] | [3] | [4] | [5] | [6] | [7] | [8] | [9] | [10] | [11] | [12] | [13] | [14] | [16] | [17]

CCOP(=S)(OCC)SCSP(=S)(OCC)OCC
inactive: [1] | [3] | [4] | [5] | [6] | [7] | [8] | [18] | [14] | [15] | [16] | [19] | [17]
active: [2] 68.6 µM

Cc1cccc(C)c1NC1=NCCCS1
inactive: [1] | [2] | [3] | [4] | [5] | [6] | [7] | [8] | [9] | [10] | [11] | [12] | [13] | [14] | [15] | [19]

CCOP(=S)(OCC)Oc1nc(Cl)n(C(C)C)n1
inactive: [1] | [2] | [3] | [4] | [5] | [6] | [7] | [8] | [9] | [10] | [11] | [12] | [13] | [14] | [15] | [16] | [19] | [17]

O=C(C(Cl)(Cl)Cl)C(Cl)(Cl)Cl
inactive: [1] | [2] | [3] | [4] | [5] | [6] | [7] | [8] | [9] | [10] | [11] | [12] | [13] | [14] | [15] | [19] | [17]

ClC(Cl)C(Cl)(Cl)Cl
inactive: [1] | [2] | [3] | [4] | [5] | [6] | [7] | [8] | [9] | [10] | [11] | [12] | [13] | [14] | [15] | [19]

CCCN
inactive: [1] | [2] | [3] | [4] | [5] | [6] | [7] | [8] | [9] | [10] | [12] | [13] | [15] | [16] | [19] | [17]

CC(C)(C)OC(=O)c1ncn2c1[C@@H]1CCCN1C(=O)c1c(Br)cccc1-2
inactive: [1] | [2] | [3] | [4] | [5] | [6] | [7] | [8] | [9] | [10] | [11] | [12] | [15] | [16] | [17]
